# About 2,000 (36%) of roughly 5,500 compounds were called active. About 18% were inconclusive and are not listed. This is one part of the list. Unmarked numbers belong to inactive results. Cut-off read from the data, not from the text of the source: active = normalized growth mostly below about 0.91 (no sharp cut-off); inconclusive = no clear call, values can overlap the other calls; inactive = mostly above about 0.92.
# Experiment: chemical genetic growth profiling, strain panel (AID 1159580);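 note: tested at 20 µM; growth read once vehicle control cultures reached saturation at 30 °C; 1 = growth at the plate median or of vehicle wells; lower values mean less growth of the strain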
# Conditions: growth OD
structure (smiles),measurement,setting,value
CCn1cc(C(=O)O)c(=O)c2cnc(N3CCCC3)nc21,normalized growth,"S. cerevisiae deletion strains, locus YKL009W, strain mrt4, stronger effect = lower value",0.987
same,normalized growth,"S. cerevisiae deletion strains, locus YKL068W, stronger effect = lower value",1
same,normalized growth,"S. cerevisiae deletion strains, locus YKL085W, strain MDH1 (second series), stronger effect = lower value",0.998
same,normalized growth,"S. cerevisiae deletion strains, locus YKL085W, strain MDH1, stronger effect = lower value",0.998
same,normalized growth,"S. cerevisiae deletion strains, locus YKL160W, strain elf1, stronger effect = lower value",0.975
same,normalized growth,"S. cerevisiae deletion strains, locus YKL190W, strain CNB1, stronger effect = lower value",1
same,normalized growth,"S. cerevisiae deletion strains, locus YKR001C, strain vps1, stronger effect = lower value",0.943
same,normalized growth,"S. cerevisiae deletion strains, locus YKR026C, strain gcn3, stronger effect = lower value",1.02
same,normalized growth,"S. cerevisiae deletion strains, locus YKR091W, strain srl3, stronger effect = lower value",1
same,normalized growth,"S. cerevisiae deletion strains, locus YLL001W, strain dnm1, stronger effect = lower value",1.02
same,normalized growth,"S. cerevisiae deletion strains, locus YLL026W, stronger effect = lower value",1
same,normalized growth,"S. cerevisiae deletion strains, locus YLL041C, strain sdh2, stronger effect = lower value",0.993
same,normalized growth,"S. cerevisiae deletion strains, locus YLR027C, strain aat2, stronger effect = lower value",0.996
same,normalized growth,"S. cerevisiae deletion strains, locus YLR039C, strain RIC1, stronger effect = lower value",0.935
same,normalized growth,"S. cerevisiae deletion strains, locus YLR058C, strain SHM2, stronger effect = lower value",1.01
same,normalized growth,"S. cerevisiae deletion strains, locus YLR102C, strain apc9, stronger effect = lower value",1
same,normalized growth,"S. cerevisiae deletion strains, locus YLR113W, strain HOG1, stronger effect = lower value",0.986
same,normalized growth,"S. cerevisiae deletion strains, locus YLR221C, strain rsa3, stronger effect = lower value",0.994
same,normalized growth,"S. cerevisiae deletion strains, locus YLR258W, strain gsy2, stronger effect = lower value",1.02
same,normalized growth,"S. cerevisiae deletion strains, locus YLR262C, strain YPT6 (second series), stronger effect = lower value",0.789 (active)
same,normalized growth,"S. cerevisiae deletion strains, locus YLR262C, strain YPT6, stronger effect = lower value",0.904
same,normalized growth,"S. cerevisiae deletion strains, locus YLR268W, strain sec22, stronger effect = lower value",0.972
same,normalized growth,"S. cerevisiae deletion strains, locus YLR320W, strain mms22, stronger effect = lower value",1.03
same,normalized growth,"S. cerevisiae deletion strains, locus YLR330W, strain CHS5, stronger effect = lower value",1.01
same,normalized growth,"S. cerevisiae deletion strains, locus YLR342W, strain FKS1 (second series), stronger effect = lower value",1.04
same,normalized growth,"S. cerevisiae deletion strains, locus YLR342W, strain FKS1, stronger effect = lower value",1
same,normalized growth,"S. cerevisiae deletion strains, locus YLR357W, strain rsc2, stronger effect = lower value",1.01
same,normalized growth,"S. cerevisiae deletion strains, locus YLR370C, strain arc18, stronger effect = lower value",0.981
same,normalized growth,"S. cerevisiae deletion strains, locus YLR371W, strain rom2, stronger effect = lower value",0.998
same,normalized growth,"S. cerevisiae deletion strains, locus YLR384C, strain iki3, stronger effect = lower value",1.01
same,normalized growth,"S. cerevisiae deletion strains, locus YLR418C, strain cdc73, stronger effect = lower value",1.09
same,normalized growth,"S. cerevisiae deletion strains, locus YML016C, strain PPZ1, stronger effect = lower value",0.999
same,normalized growth,"S. cerevisiae deletion strains, locus YML032C, strain rad52, stronger effect = lower value",0.999
same,normalized growth,"S. cerevisiae deletion strains, locus YML120C, strain ndi1, stronger effect = lower value",0.981
same,normalized growth,"S. cerevisiae deletion strains, locus YML124C, strain tub3, stronger effect = lower value",0.993
same,normalized growth,"S. cerevisiae deletion strains, locus YMR058W, strain fet3, stronger effect = lower value",1
same,normalized growth,"S. cerevisiae deletion strains, locus YMR078C, strain ctf18, stronger effect = lower value",1
same,normalized growth,"S. cerevisiae deletion strains, locus YMR125W, strain sto1, stronger effect = lower value",1.01
same,normalized growth,"S. cerevisiae deletion strains, locus YMR129W, stronger effect = lower value",1
same,normalized growth,"S. cerevisiae deletion strains, locus YMR205C, strain PFK2, stronger effect = lower value",1.06
same,normalized growth,"S. cerevisiae deletion strains, locus YMR223W, strain ubp8, stronger effect = lower value",0.98
same,normalized growth,"S. cerevisiae deletion strains, locus YMR231W, strain pep5, stronger effect = lower value",1
same,normalized growth,"S. cerevisiae deletion strains, locus YMR263W, strain SAP30, stronger effect = lower value",1.01
same,normalized growth,"S. cerevisiae deletion strains, locus YMR307W, strain GAS1, stronger effect = lower value",1.06
same,normalized growth,"S. cerevisiae deletion strains, locus YNL067W, strain RPL9B, stronger effect = lower value",0.998
same,normalized growth,"S. cerevisiae deletion strains, locus YNL071W, strain lat1, stronger effect = lower value",1
same,normalized growth,"S. cerevisiae deletion strains, locus YNL128W, strain TEP1, stronger effect = lower value",1.05
same,normalized growth,"S. cerevisiae deletion strains, locus YNL153C, strain GIM3, stronger effect = lower value",0.996
same,normalized growth,"S. cerevisiae deletion strains, locus YNL183C, strain NPR1, stronger effect = lower value",0.924
same,normalized growth,"S. cerevisiae deletion strains, locus YNL209W, strain ssb2, stronger effect = lower value",0.993
same,normalized growth,"S. cerevisiae deletion strains, locus YNL233W, strain BNI4, stronger effect = lower value",1.02
same,normalized growth,"S. cerevisiae deletion strains, locus YNL248C, strain rpa49, stronger effect = lower value",0.956
same,normalized growth,"S. cerevisiae deletion strains, locus YNL250W, strain rad50, stronger effect = lower value",0.996
same,normalized growth,"S. cerevisiae deletion strains, locus YNL271C, strain bni1, stronger effect = lower value",1.02
same,normalized growth,"S. cerevisiae deletion strains, locus YNL298W, strain CLA4, stronger effect = lower value",1
same,normalized growth,"S. cerevisiae deletion strains, locus YNL307C, strain MCK1, stronger effect = lower value",1.03
same,normalized growth,"S. cerevisiae deletion strains, locus YNL322C, strain KRE1 (second series), stronger effect = lower value",1
same,normalized growth,"S. cerevisiae deletion strains, locus YNL322C, strain KRE1, stronger effect = lower value",0.999
same,normalized growth,"S. cerevisiae deletion strains, locus YNR049C, strain mso1, stronger effect = lower value",0.984
same,normalized growth,"S. cerevisiae deletion strains, locus YNR052C, strain pop2, stronger effect = lower value",0.961
same,normalized growth,"S. cerevisiae deletion strains, locus YOL006C, strain TOP1, stronger effect = lower value",1.06
same,normalized growth,"S. cerevisiae deletion strains, locus YOL012C, strain htz1",1.62
same,normalized growth,"S. cerevisiae deletion strains, locus YOL147C, strain pex11, stronger effect = lower value",0.998
same,normalized growth,"S. cerevisiae deletion strains, locus YOR001W, strain rrp6, stronger effect = lower value",0.958
same,normalized growth,"S. cerevisiae deletion strains, locus YOR061W, strain CKA2, stronger effect = lower value",1
same,normalized growth,"S. cerevisiae deletion strains, locus YOR069W, strain VPS5, stronger effect = lower value",1
same,normalized growth,"S. cerevisiae deletion strains, locus YOR070C, strain gyp1, stronger effect = lower value",1.01
same,normalized growth,"S. cerevisiae deletion strains, locus YOR080W, strain dia2, stronger effect = lower value",1.01
same,normalized growth,"S. cerevisiae deletion strains, locus YOR083W, strain WHI5, stronger effect = lower value",0.968
same,normalized growth,"S. cerevisiae deletion strains, locus YOR106W, strain vam3, stronger effect = lower value",0.936
same,normalized growth,"S. cerevisiae deletion strains, locus YOR136W, strain idh2, stronger effect = lower value",0.999
same,normalized growth,"S. cerevisiae deletion strains, locus YOR144C, strain elg1, stronger effect = lower value",0.988
same,normalized growth,"S. cerevisiae deletion strains, locus YOR184W, strain ser1, stronger effect = lower value",0.978
same,normalized growth,"S. cerevisiae deletion strains, locus YOR231W, strain MKK1, stronger effect = lower value",0.983
same,normalized growth,"S. cerevisiae deletion strains, locus YOR265W, strain rbl2, stronger effect = lower value",1.01
same,normalized growth,"S. cerevisiae deletion strains, locus YOR270C, strain vph1, stronger effect = lower value",1.02
same,normalized growth,"S. cerevisiae deletion strains, locus YOR290C, strain snf2, stronger effect = lower value",0.994
same,normalized growth,"S. cerevisiae deletion strains, locus YOR316C, strain cot1, stronger effect = lower value",1
same,normalized growth,"S. cerevisiae deletion strains, locus YPL051W, strain arl3, stronger effect = lower value",0.981
same,normalized growth,"S. cerevisiae deletion strains, locus YPL055C, strain LGE1, stronger effect = lower value",1.02
same,normalized growth,"S. cerevisiae deletion strains, locus YPL078C, strain atp4, stronger effect = lower value",0.974
same,normalized growth,"S. cerevisiae deletion strains, locus YPL106C, strain sse1, stronger effect = lower value",1.03
same,normalized growth,"S. cerevisiae deletion strains, locus YPL240C, strain hsp82, stronger effect = lower value",0.986
same,normalized growth,"S. cerevisiae deletion strains, locus YPL241C, strain CIN2, stronger effect = lower value",1.01
same,normalized growth,"S. cerevisiae deletion strains, locus YPL256C, strain CLN2, stronger effect = lower value",0.98
same,normalized growth,"S. cerevisiae deletion strains, locus YPR119W, strain clb2, stronger effect = lower value",0.996
same,normalized growth,"S. cerevisiae deletion strains, locus YPR141C, strain kar3, stronger effect = lower value",1
same,normalized growth,"S. cerevisiae deletion strains, locus YPR163C, strain tif3, stronger effect = lower value",1.02
same,normalized growth,"S. cerevisiae deletion strains, locus YPR167C, strain met16, stronger effect = lower value",0.986
same,normalized growth,"S. cerevisiae deletion strains, strain wtn01, stronger effect = lower value",0.987
same,normalized growth,"S. cerevisiae strains, strain wild type, stronger effect = lower value",1.01

# Source: PubChem BioAssay AID1159580 (chemical genetic matrix, 2015)
